This is part of a sample that, as a whole, favours compounds with a hit. Of some 83,000 tested, about 20% had one in any assay.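 Growth was measured after 48 h exposure to one concentration of compound in 96-well plates. Values under 10 count as active.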 Activity calls are given as the source filed them.
Key:
Experiment in all cases: NCI-60 one-dose screen, 48 h (100 = growth as untreated, 0 = no growth, -100 = all killed)
Settings in all cases: 10 µM unless noted
NCI-H23 lung = system: NCI-H23 lung
NCI-H226 lung = system: NCI-H226 lung
NCI-H322M lung = system: NCI-H322M lung
HOP-62 NSCLC = system: HOP-62 NSCLC
NCI-H460 lung = system: NCI-H460 lung
HOP-92 NSCLC = system: HOP-92 NSCLC
NCI-H522 lung = system: NCI-H522 lung
A549/ATCC NSCLC = system: A549/ATCC NSCLC
786-0 renal = system: 786-0 renal
COLO 205 colon = system: COLO 205 colon

Measured: growth

CN(C)CC1C(=O)O[C@H]2[C@H]1CC/C(COC(=O)NCc1ccc(Cn3c(=O)sn(CCCI)c3=O)cc1)=C\CC[C@@]1(C)O[C@@H]21 (stereo not given in full)
inactive: NCI-H23 lung 55.3% | NCI-H322M lung 95.1% | HOP-62 NSCLC 83.8% | NCI-H460 lung 100% | A549/ATCC NSCLC 101%
active: NCI-H226 lung -27.4% | HOP-92 NSCLC -87.2% | NCI-H522 lung -84.3% | 786-0 renal -73.2% | COLO 205 colon -63%

CCOC(=O)c1cnc2sc(-c3ccc(OC)cc3)nc2c1Cl
inactive: NCI-H23 lung 82% | NCI-H226 lung 99.2% | NCI-H322M lung 89.2% | HOP-62 NSCLC 112% | NCI-H460 lung 100% | HOP-92 NSCLC 94.7% | NCI-H522 lung 97.8% | A549/ATCC NSCLC 106% | 786-0 renal 115% | COLO 205 colon 123%

COc1ccc(C(c2cc(OC)c(OC)c(OC)c2)n2cncn2)cc1O (stereo not given)
inactive: NCI-H23 lung 39.9% | NCI-H226 lung 73.4% | NCI-H322M lung 51.5% | HOP-62 NSCLC 32.2% | HOP-92 NSCLC 43.9% | NCI-H522 lung 12.8% | A549/ATCC NSCLC 18.6% | 786-0 renal 28.1%
active: NCI-H460 lung 9.82% | COLO 205 colon -1.65%

O=C1c2c(c3c4cccnc4[nH]c3c3ccc4ccccc4c23)C(=O)N1O
inactive: NCI-H23 lung 35.5% | NCI-H226 lung 72.3% | NCI-H322M lung 77.8% | HOP-62 NSCLC 55.8% | NCI-H460 lung 32.4% | HOP-92 NSCLC 81.7% | NCI-H522 lung 19.9% | A549/ATCC NSCLC 83.6% | 786-0 renal 68.5% | COLO 205 colon 57.6%

c1ccc2cc(Cn3cc[n+](Cc4ccc5ccccc5c4)c3)ccc2c1
active: HOP-92 NSCLC -13.3% | NCI-H522 lung -11.7% | COLO 205 colon -73.9%
inactive: NCI-H23 lung 41.6% | NCI-H226 lung 52.1% | NCI-H322M lung 62.8% | HOP-62 NSCLC 42.1% | NCI-H460 lung 39.6% | A549/ATCC NSCLC 67.6% | 786-0 renal 52.2%

Cc1nc2cccc(NCc3ccc(C(=O)NO)cc3)c2c(=O)n1-c1ccccc1
active: NCI-H23 lung -16.8% | NCI-H522 lung -2.46% | COLO 205 colon -37.9%
inactive: NCI-H226 lung 67.2% | NCI-H322M lung 66.8% | HOP-62 NSCLC 43.9% | NCI-H460 lung 29.3% | HOP-92 NSCLC 15.3% | A549/ATCC NSCLC 34.1% | 786-0 renal 54.5%

CCNCCNc1c(C)c(-c2ccc(C(F)(F)F)cc2)c(C#N)c2nc3ccccc3n12
inactive: NCI-H23 lung 90% | NCI-H226 lung 84.8% | NCI-H322M lung 84.3% | HOP-62 NSCLC 90.9% | NCI-H460 lung 94.1% | HOP-92 NSCLC 47.1% | NCI-H522 lung 76.8% | A549/ATCC NSCLC 88.7% | 786-0 renal 77% | COLO 205 colon 88.2%

COc1cccc(/C=C/C(=O)/C=C(/C=C/c2cccc(OC)c2OC)OB(F)F)c1OC
inactive: NCI-H23 lung 44.2% | NCI-H226 lung 107% | NCI-H322M lung 92.5% | HOP-62 NSCLC 80.3% | NCI-H460 lung 90.7% | HOP-92 NSCLC 103% | NCI-H522 lung 17.4% | A549/ATCC NSCLC 88.7% | 786-0 renal 45.1% | COLO 205 colon 32.9%

COc1cc(CNC(=O)CCCC/C=C/C(C)C)ccc1OCc1cn(-c2ccc(C(F)(F)F)cc2)nn1
active: 786-0 renal 2.94%
inactive: NCI-H23 lung 94.6% | NCI-H226 lung 53.6% | NCI-H322M lung 96.1% | HOP-62 NSCLC 64.6% | NCI-H460 lung 16.7% | HOP-92 NSCLC 13.8% | NCI-H522 lung 75.6% | A549/ATCC NSCLC 49% | COLO 205 colon 72.6%

CCCC1Cc2cc(-n3nc(C)c4c3CC(C)(C)CC4=O)cc(NC3CCC(O)CC3)c2C(=O)N1 (stereo not given)
inactive: NCI-H23 lung 34.5% | NCI-H226 lung 47.7% | NCI-H322M lung 50.5% | HOP-62 NSCLC 40.1% | NCI-H460 lung 18% | NCI-H522 lung 39.1% | A549/ATCC NSCLC 31.6% | 786-0 renal 49.9% | COLO 205 colon 14%
active: HOP-92 NSCLC -0.467%

Nc1ccc(Cl)c2c(=O)c3ccccc3[nH]c12
inactive: NCI-H23 lung 71.3% | NCI-H226 lung 77% | NCI-H322M lung 99.8% | HOP-62 NSCLC 105% | NCI-H460 lung 91.2% | HOP-92 NSCLC 99.4% | NCI-H522 lung 69.8% | A549/ATCC NSCLC 80% | 786-0 renal 77.4% | COLO 205 colon 90.7%

COC(=O)CNC(=O)c1ccc(NC(=O)c2[nH]c(C)c(Cl)c2Cl)c(O[C@H]2CCNC2)c1
inactive: NCI-H23 lung 98.7% | NCI-H226 lung 104% | NCI-H322M lung 109% | HOP-62 NSCLC 95.6% | NCI-H460 lung 108% | HOP-92 NSCLC 99% | NCI-H522 lung 97.7% | A549/ATCC NSCLC 105% | 786-0 renal 102% | COLO 205 colon 110%

Cc1c(Cl)cccc1NC(=O)c1sc2nc3c(cc2c1N)CCCC3
inactive: NCI-H23 lung 58.9% | NCI-H226 lung 69.3% | NCI-H322M lung 74.2% | HOP-62 NSCLC 25.2% | NCI-H460 lung 12.9% | HOP-92 NSCLC 25.6% | A549/ATCC NSCLC 39.1% | 786-0 renal 29.8% | COLO 205 colon 22.1%
active: NCI-H522 lung 4.4%

Reference: PubChem BioAssay (NCI)
